In PubChem BioAssay AID2501 (Southern Research Specialized Biocontainment Screening …, 2010) one finds IC50 data, which are given here for 51 compounds.

As usually defined, the IC50 is the point on the concentration scale where inhibition reaches its midpoint.

The campaign covered roughly 2,200 compounds. About 1,200 (55%) were called active. No cut-off is given here; in the data, nearly all actives have IC50 up to about 92 µM. The set was probably picked from earlier hits. The list shows a part of the results.

The nature of the experiment: counter assay for TAg ATPase ADP read-out – biochemical, ADP-Hunter, fluorescence, counter-screen (AID 2501).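 For inhibition: higher means more inhibition.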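 Note: purified T antigen ATPase.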 The note with it: series mostly up to 100 µM.
On to `O=[N+]([O-])c1cccnc1SCc1ccccc1`, for which the IC50 result was “inactive”. In the case of `CCOC(=O)c1ccc(-c2c(-c3ccc4c(c3)OCO4)noc2-c2ccsc2)cc1F`, the IC50 result is “inactive”.

Regarding `Cc1cc(SCC(=O)N/N=C/c2ccc(O)c(O)c2)nc2ccccc12`, the half-maximal inhibitory concentration (IC50) is 5.75 µM (active). As to `C/C(=N/NS(=O)(=O)c1cccc([N+](=O)[O-])c1)c1c[nH]c2ccccc12`, the IC50 was 9.39 µM (active). With `CC(C)CN(Cc1c(O)ccc2c3c(c(=O)oc12)CCC3)CC(C)C`, the IC50 was 5.92 µM (active). Under `CCN(CC)c1ccc(NC(=O)CCNC(=O)c2ccco2)cc1` stands 5.22 µM (active). Take `CCOC(=O)c1c(C)n(C)c2ccc(OCC(O)CN(CC)CC)cc12` (stereo unspecified): the IC50 result was “inactive”. As to `COc1cc(/C=N\NC(=O)c2c(C)nc3cc(C)ccn23)ccc1O`, the half-inhibitory concentration (IC50) was 4.52 µM (active). As to `COc1cc(/C=N/NC(=O)C(C)n2nnc3ccccc32)ccc1O` (stereo unspecified), the IC50 is 3.07 µM (active). `COC(=O)NNC(=O)c1ccccc1C`: the IC50 entry was “inactive”. Under `CCOC(=O)C1=C(C)N(c2ccccc2)C(=O)/C1=C\c1ccc(O)c(OC)c1` stands “inactive”; under `O=C(CNS(=O)(=O)c1cccc(Cl)c1)OCc1csc(-c2ccccc2)n1`, “inactive”; under `CCn1c(SCC(=O)N/N=C/c2ccc(O)c(OC)c2)nc2ccccc21`, 6.63 µM (active). Regarding `Cc1cc(N)ccc1N=Nc1c(C)n(C)n(-c2ccccc2)c1=O`, the IC50 is 8.16 µM (active). The same measure for `Cc1ccc(/C=N\NC(=O)COc2ccc(C)cc2[N+](=O)[O-])cc1`: 23.3 µM (active); for `COc1cc(/C=N/n2cnnc2)ccc1OC(=O)c1ccncc1`: 5.68 µM (active). Regarding `COc1cc(/C(C)=N/NC(=O)CSc2nc3ccccc3[nH]2)ccc1O`, the IC50 is 6.48 µM (active). `COc1ccc(NC2CCCN(C(=O)CSc3ccccc3)C2)cc1` (stereo unspecified): the IC50 was 4.76 µM (active). On to `CCCCNC(=O)c1sc(=S)n2c1[nH]c(=O)c1ccccc12`, for which the IC50 was 57.9 µM (active). As to `CC(/C=C/c1ccc(O)cc1)=N/O`, the IC50 was 3.08 µM (active). Take `O=S(=O)(Nc1cc(Sc2cccc3cccnc23)c(O)c2ccccc12)c1ccc(F)cc1`: the IC50 entry was “inactive”. Regarding `COc1cc(/C=C2\SC(=Nc3ccc(Cl)c(C(=O)O)c3)NC2=O)c(Br)c(Br)c1O`, the IC50 is 3.98 µM (active). The same measure for `Brc1ccc(-c2nn3c(-c4ccco4)nnc3s2)o1`: “inactive”. Turning to `N#Cc1c(N)sc(=S)c2c1CCCCC2`, the IC50 entry is “inactive”.

Regarding `CCCCC1(C)OC(=O)C(=Cc2ccc(-c3ccc(Cl)c(C(=O)O)c3)o2)C(=O)O1` (stereo unspecified), the IC50 entry was “inactive”. The same measure for `Cc1ccc2oc(C(=O)Nc3nonc3C)c(C)c2c1`: “inactive”; for `O=C1OC2(c3ccccc31)c1cc(I)c(O)c(I)c1Oc1c2cc(I)c(O)c1I`: “inactive”. In the case of `COc1ccc(-c2c(C)nn3c(-c4ccccc4)cc(C)nc23)cc1`, the IC50 entry is “inactive”. On to `O=C(N/N=C/C=C\c1ccco1)c1ccccn1`, for which the IC50 result was “inactive”. For `CCCC1Nc2ccc(C(=O)O)cc2C2C=CCC12` (stereo unspecified), the IC50 entry is “inactive”. On to `COc1cccc(NS(=O)(=O)c2ccc3c(c2)C2C=CCC2C(c2ccc(C(=O)O)cc2)N3)c1` (stereo unspecified), for which the IC50 result is “inactive”. As for `Cc1cccc(N=Nc2c(C)[nH]n(-c3ccccc3)c2=O)c1`, the IC50 entry was “inactive”.

Turning to `Cc1c(CC(=O)N2CCN(C(=O)C3COc4ccccc4O3)CC2)c(=O)oc2c(O)c(O)ccc12` (stereo unspecified), the IC50 was 5.3 µM (active).

Regarding `c1coc(-c2nc3ccccc3nc2-c2ccco2)c1`, the IC50 entry was “inactive”. Regarding `Cc1cccc(-c2nn(-c3ccccc3)cc2C(=O)Nc2cccc(S(=O)(=O)NC3=NCCC3)c2)c1`, the IC50 result was “inactive”.

In the case of `Oc1ccc(CCNc2c3ccccc3nc3ccccc23)cc1O`, the IC50 is 6.72 µM (active). The same measure for `CC(C)Oc1ccc(C(=O)Nc2ccc(N(C)C)cc2)cc1`: 12.1 µM (active); for `O=C1CCCC(O)=C1N=Nc1ccc(C(=O)O)cc1`: “inactive”; for `COc1cc(-c2csc(C)n2)ccc1O`: 3.58 µM (active). Take `Cc1ccc(CNc2ccc3c(c2)ncn3C(C)C)cc1`: the IC50 was 12.7 µM (active). The same measure for `CCOC(=O)C1=C(N)n2c(s/c(=C\c3ccco3)c2=O)=C(C(=O)OCC)C1c1ccco1` (stereo unspecified): “inactive”. With `Cc1ccc(C)n1-c1ccncc1`, the IC50 result was “inactive”.

As for `CNc1nc(-c2ccccc2)[n+](-c2ccc(C)cc2)s1`, the IC50 was 18.6 µM (active).

With `CN1CCN(S(=O)(=O)c2ccc(N3CCN(c4ccc(O)cc4)CC3)c([N+](=O)[O-])c2)CC1`, the IC50 was 4.03 µM (active). Turning to `Cc1cccc(C(=O)NCC(=O)OCC(=O)c2ccc(Cl)s2)c1`, the IC50 result is “inactive”. In the case of `C=CCn1c(SCC(=O)c2ccc(O)c(O)c2)nnc1-c1cccnc1`, the IC50 was 8.61 µM (active). For `CC(=O)N1CC[n+]2c(-c3ccc([N+](=O)[O-])cc3)csc21`, the IC50 entry is “inactive”. For `COc1ccc(OC)c(/C=N/NC(=O)CCc2ccc(O)c(O)c2)c1`, the IC50 is 40.4 µM (active).

In the case of `CCN1/C(=C/C=C/c2sc3ccccc3[n+]2CC)Sc2ccccc21`, the IC50 entry was “inactive”.

With `Cc1ccc(/C=c2\sc3nc(-c4ccco4)nn3c2=O)o1`, the IC50 entry was “inactive”. As to `CCOc1cc(/C=C2\N=C3CCCCCN3C2=O)ccc1O`, the IC50 is 5.66 µM (active).
